In PubChem BioAssay AID1159580 (chemical genetic matrix, 2015):
Out of some 5,500 compounds screened, about 2,000 (36%) were called active. Another 18% or so got no clear call; they are omitted. Cut-off read from the data, not from the text of the source: active = normalized growth mostly below about 0.91 (no sharp cut-off); inconclusive = no clear call, values can overlap the other calls; inactive = mostly above about 0.92. This is one part of the list.

Experiment: chemical genetic growth profiling, strain panel (AID 1159580);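 note: tested at 20 µM; growth read once vehicle control cultures reached saturation at 30 °C; 1 = growth at the plate median or of vehicle wells; lower values mean less growth of the strain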
Details: growth OD
[1] = S. cerevisiae deletion strains, locus YDL101C, strain DUN1, hits give low values
[2] = S. cerevisiae deletion strains, locus YHR030C, strain SLT2, hits give low values
[3] = S. cerevisiae deletion strains, locus YJL095W, strain BCK1, hits give low values
[4] = S. cerevisiae deletion strains, locus YOR061W, strain CKA2, hits give low values

Measured: normalized growth

O=C(NNc1cc(C(F)(F)F)cc(C(F)(F)F)c1)c1cnc2n(c1=O)CCS2
inactive: S. cerevisiae deletion strains, locus YAR019C, strain CDC15, hits give low values 0.985 | S. cerevisiae deletion strains, locus YBL105C, strain PKC1, hits give low values 0.987 | S. cerevisiae deletion strains, locus YBR135W, strain CKS1, hits give low values 0.99 | S. cerevisiae deletion strains, locus YBR136W, strain MEC1, hits give low values 0.983 | S. cerevisiae deletion strains, locus YBR160W, strain CDC28, hits give low values 0.99 | S. cerevisiae deletion strains, locus YDL017W, strain CDC7, hits give low values 0.986 | S. cerevisiae deletion strains, locus YDL028C, strain MPS1, hits give low values 0.991 | [1] 0.983 | S. cerevisiae deletion strains, locus YDL108W, strain KIN28, hits give low values 1 | S. cerevisiae deletion strains, locus YDL132W, strain cdc53, hits give low values 0.998 | S. cerevisiae deletion strains, locus YDL214C, strain PRR2, hits give low values 0.992 | S. cerevisiae deletion strains, locus YDR052C, strain DBF4, hits give low values 0.991 | S. cerevisiae deletion strains, locus YDR054C, strain cdc34, hits give low values 0.993 | S. cerevisiae deletion strains, locus YDR226W, strain ADK1, hits give low values 0.987 | S. cerevisiae deletion strains, locus YDR477W, strain SNF1, hits give low values 0.994 | S. cerevisiae deletion strains, locus YER123W, strain YCK3, hits give low values 0.936 | S. cerevisiae deletion strains, locus YER133W, strain GLC7, hits give low values 0.977 | S. cerevisiae deletion strains, locus YFL009W, strain cdc4, hits give low values 0.987 | S. cerevisiae deletion strains, locus YFL029C, strain CAK1, hits give low values 1 | S. cerevisiae deletion strains, locus YFR003C, strain YPI1, hits give low values 0.999 | S. cerevisiae deletion strains, locus YFR019W, strain FAB1, hits give low values 0.982 | S. cerevisiae deletion strains, locus YFR028C, strain CDC14, hits give low values 0.983 | S. cerevisiae deletion strains, locus YGR040W, strain KSS1, hits give low values 1 | S. cerevisiae deletion strains, locus YGR052W, strain FMP48, hits give low values 1.03 | S. cerevisiae deletion strains, locus YGR092W, strain DBF2, hits give low values 0.961 | [2] 0.939 | S. cerevisiae deletion strains, locus YHR079C, strain IRE1, hits give low values 0.972 | S. cerevisiae deletion strains, locus YHR082C, strain KSP1, hits give low values 1.01 | S. cerevisiae deletion strains, locus YHR205W, strain SCH9, hits give low values 0.938 | S. cerevisiae deletion strains, locus YIL147C, strain SLN1, hits give low values 0.988 | [3] 0.98 | S. cerevisiae deletion strains, locus YJL128C, strain PBS2, hits give low values 1.02 | S. cerevisiae deletion strains, locus YJL157C, strain FAR1, hits give low values 0.996 | S. cerevisiae deletion strains, locus YJR016C, strain ILV3, hits give low values 0.99 | S. cerevisiae deletion strains, locus YJR066W, strain TOR1 (second series), hits give low values 0.995 | S. cerevisiae deletion strains, locus YJR066W, strain TOR1, hits give low values 0.974 | S. cerevisiae deletion strains, locus YKL048C, strain ELM1, hits give low values 0.971 | S. cerevisiae deletion strains, locus YKL067W, strain YNK1, hits give low values 0.995 | S. cerevisiae deletion strains, locus YKL101W, strain HSL1, hits give low values 1.01 | S. cerevisiae deletion strains, locus YKL193C, strain SDS22, hits give low values 0.986 | S. cerevisiae deletion strains, locus YKL203C, strain TOR2, hits give low values 1.03 | S. cerevisiae deletion strains, locus YLR113W, strain HOG1, hits give low values 0.883 | S. cerevisiae deletion strains, locus YLR133W, strain CKI1, hits give low values 1.01 | S. cerevisiae deletion strains, locus YLR403W, strain SFP1, hits give low values 0.99 | S. cerevisiae deletion strains, locus YML070W, strain DAK1, hits give low values 0.973 | S. cerevisiae deletion strains, locus YMR001C, strain CDC5, hits give low values 0.995 | S. cerevisiae deletion strains, locus YMR205C, strain PFK2 (second series), hits give low values 1.01 | S. cerevisiae deletion strains, locus YMR277W, strain FCP1, hits give low values 0.992 | S. cerevisiae deletion strains, locus YNL006W, strain LST8, hits give low values 1 | S. cerevisiae deletion strains, locus YNL020C, strain ARK1, hits give low values 1 | S. cerevisiae deletion strains, locus YNL161W, strain CBK1, hits give low values 0.98 | S. cerevisiae deletion strains, locus YNL183C, strain NPR1, hits give low values 0.962 | S. cerevisiae deletion strains, locus YNL207W, strain RIO2, hits give low values 0.996 | S. cerevisiae deletion strains, locus YNL222W, strain SSU72, hits give low values 0.988 | S. cerevisiae deletion strains, locus YNL307C, strain MCK1 (second series), hits give low values 0.935 | S. cerevisiae deletion strains, locus YOL078W, strain AVO1, hits give low values 0.992 | S. cerevisiae deletion strains, locus YOL136C, strain PFK27, hits give low values 0.971 | [4] 1.02 | S. cerevisiae deletion strains, locus YOR119C, strain RIO1, hits give low values 0.983 | S. cerevisiae deletion strains, locus YOR231W, strain MKK1, hits give low values 0.979 | S. cerevisiae deletion strains, locus YOR329C, strain SCD5, hits give low values 0.983 | S. cerevisiae deletion strains, locus YPL031C, strain PHO85, hits give low values 0.983 | S. cerevisiae deletion strains, locus YPL153C, strain RAD53, hits give low values 0.986 | S. cerevisiae deletion strains, locus YPL204W, strain HRR25, hits give low values 0.982 | S. cerevisiae deletion strains, locus YPL209C, strain IPL1, hits give low values 0.984 | S. cerevisiae deletion strains, locus YPL256C, strain CLN2, hits give low values 0.936 | S. cerevisiae deletion strains, locus YPR025C, strain CCL1, hits give low values 0.972 | S. cerevisiae deletion strains, locus YPR106W, strain ISR1, hits give low values 0.995 | S. cerevisiae deletion strains, locus YPR111W, strain DBF20, hits give low values 0.997 | S. cerevisiae deletion strains, strain NNK1, hits give low values 0.988 | S. cerevisiae deletion strains, strain TSCII, hits give low values 0.987

O=c1c(O)cccc2c(C3Oc4cc(O)cc(O)c4CC3O)cc(O)c(O)c12 (stereo not drawn)
inactive: S. cerevisiae deletion strains, locus YBR021W, strain FUR4, hits give low values 0.966 | S. cerevisiae deletion strains, locus YER110C, hits give low values 0.963 | S. cerevisiae deletion strains, locus YOL012C, strain htz1 0.2 | S. cerevisiae deletion strains, locus YPR119W, strain clb2, hits give low values 0.946
active: S. cerevisiae deletion strains, locus YBR229C, strain ROT2, hits give low values 0.409 | S. cerevisiae deletion strains, locus YCL029C, strain bik1, hits give low values 0.239 | S. cerevisiae deletion strains, locus YDL035C, strain GPR1, hits give low values 0.301 | S. cerevisiae deletion strains, locus YDL074C, strain BRE1, hits give low values 0.322 | [1] 0.219 | S. cerevisiae deletion strains, locus YDL134C, strain PPH21, hits give low values 0.314 | S. cerevisiae deletion strains, locus YDL185W, strain tfp1, hits give low values 0.195 | S. cerevisiae deletion strains, locus YDL192W, strain arf1, hits give low values 0.522 | S. cerevisiae deletion strains, locus YDR101C, strain arx1, hits give low values 0.295 | S. cerevisiae deletion strains, locus YDR162C, strain NBP2, hits give low values 0.137 | S. cerevisiae deletion strains, locus YDR318W, strain mcm21, hits give low values 0.696 | S. cerevisiae deletion strains, locus YDR388W, hits give low values 0.691 | S. cerevisiae deletion strains, locus YDR502C, strain sam2, hits give low values 0.287 | S. cerevisiae deletion strains, locus YER155C, strain BEM2, hits give low values 0.489 | S. cerevisiae deletion strains, locus YER167W, strain BCK2, hits give low values 0.682 | S. cerevisiae deletion strains, locus YGL078C, strain dbp3, hits give low values 0.139 | S. cerevisiae deletion strains, locus YGL086W, strain mad1, hits give low values 0.494 | S. cerevisiae deletion strains, locus YGL248W, strain PDE1, hits give low values 0.523 | S. cerevisiae deletion strains, locus YGR078C, strain PAC10, hits give low values 0.686 | S. cerevisiae deletion strains, locus YGR135W, strain pre9, hits give low values 0.504 | S. cerevisiae deletion strains, locus YGR252W, strain gcn5, hits give low values 0.54 | [2] 0.484 | S. cerevisiae deletion strains, locus YHR079C, strain IRE1 (second series), hits give low values 0.116 | S. cerevisiae deletion strains, locus YHR094C, strain hxt1, hits give low values 0.835 | S. cerevisiae deletion strains, locus YHR129C, strain ARP1, hits give low values 0.43 | S. cerevisiae deletion strains, locus YHR200W, strain rpn10, hits give low values 0.623 | S. cerevisiae deletion strains, locus YIL066C, strain RNR3, hits give low values 0.259 | S. cerevisiae deletion strains, locus YIL073C, strain SPO22, hits give low values 0.243 | S. cerevisiae deletion strains, locus YIL125W, strain kgd1, hits give low values 0.272 | S. cerevisiae deletion strains, locus YIR030C, strain dcg1, hits give low values 0.716 | [3] 0.0943 | S. cerevisiae deletion strains, locus YJL134W, strain LCB3, hits give low values 0.58 | S. cerevisiae deletion strains, locus YJL168C, strain set2, hits give low values 0.913 | S. cerevisiae deletion strains, locus YJL187C, strain SWE1 (second series), hits give low values 0.118 | S. cerevisiae deletion strains, locus YKL009W, strain mrt4, hits give low values 0.0997 | S. cerevisiae deletion strains, locus YKL068W, hits give low values 0.889 | S. cerevisiae deletion strains, locus YKL085W, strain MDH1 (second series), hits give low values 0.303 | S. cerevisiae deletion strains, locus YKL085W, strain MDH1, hits give low values 0.303 | S. cerevisiae deletion strains, locus YKR001C, strain vps1, hits give low values 0.523 | S. cerevisiae deletion strains, locus YLR039C, strain RIC1, hits give low values 0.251 | S. cerevisiae deletion strains, locus YLR058C, strain SHM2, hits give low values 0.143 | S. cerevisiae deletion strains, locus YLR102C, strain apc9, hits give low values 0.92 | S. cerevisiae deletion strains, locus YLR262C, strain YPT6, hits give low values 0.497 | S. cerevisiae deletion strains, locus YLR268W, strain sec22, hits give low values 0.201 | S. cerevisiae deletion strains, locus YLR330W, strain CHS5, hits give low values 0.565 | S. cerevisiae deletion strains, locus YLR342W, strain FKS1 (second series), hits give low values 0.321 | S. cerevisiae deletion strains, locus YLR371W, strain rom2, hits give low values 0.626 | S. cerevisiae deletion strains, locus YLR418C, strain cdc73, hits give low values 0.306 | S. cerevisiae deletion strains, locus YML016C, strain PPZ1, hits give low values 0.225 | S. cerevisiae deletion strains, locus YML032C, strain rad52, hits give low values 0.391 | S. cerevisiae deletion strains, locus YML124C, strain tub3, hits give low values 0.56 | S. cerevisiae deletion strains, locus YMR078C, strain ctf18, hits give low values 0.885 | S. cerevisiae deletion strains, locus YMR223W, strain ubp8, hits give low values 0.564 | S. cerevisiae deletion strains, locus YMR263W, strain SAP30, hits give low values 0.233 | S. cerevisiae deletion strains, locus YMR307W, strain GAS1, hits give low values 0.462 | S. cerevisiae deletion strains, locus YNL067W, strain RPL9B, hits give low values 0.386 | S. cerevisiae deletion strains, locus YNL128W, strain TEP1, hits give low values 0.136 | S. cerevisiae deletion strains, locus YNL153C, strain GIM3, hits give low values 0.266 | S. cerevisiae deletion strains, locus YNL233W, strain BNI4, hits give low values 0.453 | S. cerevisiae deletion strains, locus YNL250W, strain rad50, hits give low values 0.098 | S. cerevisiae deletion strains, locus YNL271C, strain bni1, hits give low values 0.53 | S. cerevisiae deletion strains, locus YNL298W, strain CLA4, hits give low values 0.824 | S. cerevisiae deletion strains, locus YNL307C, strain MCK1, hits give low values 0.832 | S. cerevisiae deletion strains, locus YNR052C, strain pop2, hits give low values 0.127 | S. cerevisiae deletion strains, locus YOL147C, strain pex11, hits give low values 0.287 | [4] 0.468 | S. cerevisiae deletion strains, locus YOR069W, strain VPS5, hits give low values 0.29 | S. cerevisiae deletion strains, locus YOR136W, strain idh2, hits give low values 0.67 | S. cerevisiae deletion strains, locus YOR144C, strain elg1, hits give low values 0.198 | S. cerevisiae deletion strains, locus YOR184W, strain ser1, hits give low values 0.357 | S. cerevisiae deletion strains, locus YOR316C, strain cot1, hits give low values 0.922 | S. cerevisiae deletion strains, locus YPL055C, strain LGE1, hits give low values 0.271 | S. cerevisiae deletion strains, locus YPL241C, strain CIN2, hits give low values 0.617 | S. cerevisiae deletion strains, locus YPR141C, strain kar3, hits give low values 0.17 | S. cerevisiae deletion strains, locus YPR163C, strain tif3, hits give low values 0.703 | S. cerevisiae deletion strains, locus YPR167C, strain met16, hits give low values 0.707 | S. cerevisiae deletion strains, strain wtn01, hits give low values 0.44 | S. cerevisiae strains, strain wild type, hits give low values 0.134
